From PubChem BioAssay
Pf growth 48h – inhibits P. falciparum growth in the first generation, 48 h; AID 504832; P. falciparum luciferase growth in erythrocytes, 48 h; hit rate 5.9% among 310,000; Potency, µM (doses to about 28.7 µM), for inactives: at the highest dose activity change, negative = inhibition, actives largely listed as inhibitors; further: potency means the concentration at half of the fitted maximal effect; on the % scale 0 is the no-effect control and ±100 the full control effect
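Luciferase-expressing parasites in RBCs, 2% Hct / 0.1% parasitemia final; RPMI 1640 + 0.5% Albumax; 37 C, 5% CO2, one generation; luminescence read-out, lower signal = inhibition.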
SARS PLpro yeast – SARS-CoV PLP inhibition in yeast. hit rate 0.19% among 330,000. AID 485353. Potency, µM (series often up to 32.9 µM), inactives show at the highest dose activity, positive = growth rescue, hits mostly activators. S. cerevisiae expressing SARS-CoV PLpro, growth rescue; calls by dose curve; further: potency means the concentration at half of the fitted maximal effect; 0% is about no effect; nearly all actives have a fitted effect of over 55% in size
HCV inhibitor – blocks hepatitis C virus; hit rate 3.4% among 340,000; Potency, µM (highest dose often 41.8 µM), without a hit: top-dose activity change, negative = inhibition, actives largely listed as inhibitors; Huh7.5.1 HCVcc-Cre infection, luciferase reporter, 44 h; AID 651820; further: potency means the concentration at half of the fitted maximal effect; on the % scale 0 is the no-effect control and ±100 the full control effect
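Seed cells (1,000/well) for 4 h; treat with compound and infect with HCVcc-Cre, moi about 0.5. Incubate 44 h, then detect luciferase activity.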
Sm TGR inh – inhibitors of Schistosoma mansoni thioredoxin glutathione reductase | Q962Y6 | Potency, µM (series often up to 114 µM), for inactives: at the top dose activity change, negative = inhibition, hits mostly inhibitors | hit rate 3% among 360,000 | AID 485364 | purified TGR, DTNB reduction, TNB absorbance 405 nm; further: potency means the concentration at half of the fitted maximal effect; on the % scale 0 is the no-effect control and ±100 the full control effect; nearly all actives have a fitted effect of over 60% in size
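First, TGR (20 nM dispensed) and NADPH were mixed with compound. Second, a 15 min room-temperature incubation followed. Third, further NADPH and then DTNB were added to start the reaction. Finally, TNB absorbance was monitored kinetically.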
Pf growth 96h – inhibits malaria parasite growth, 96 h; P. falciparum luciferase reporter growth, 96 h; Potency, µM (series often up to 28.7 µM), inactives show top-dose activity change, negative = inhibition, most hits filed as inhibitors; hit rate 6.9% among 320,000; AID 504834; further: potency means the concentration at half of the fitted maximal effect; on the % scale 0 is the no-effect control and ±100 the full control effect
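Compounds incubated with erythrocytes infected by luciferase-expressing P. falciparum (2% hematocrit, 0.05% parasitemia final) for 96 hours, 37 C in 5% CO2. Growth inhibition scored as decreased luciferase luminescence.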
HCMV antiviral – inhibitors of human cytomegalovirus; HFF cells, HCMV-luciferase reporter, 72 h; active compounds read low; activity change, negative = inhibition, % at 57.5 µM; hit rate 4.5% among 410,000; in the data active means activity change below about -60%; inconclusive means no clear call, values can overlap the other calls; inactive means above about -39%; further: on the % scale 0 is the no-effect control and ±100 the full control effect
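Steps: HFFs plated, 16 h 37C; compounds added; HCMV-luciferase added to MOI 1 PFU/cell; 72 h 37C; OneGlo reagent, 5 min room temperature; luminescence read, normalized to controls.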
* = called active by the depositor; i = inactive; ? = inconclusive; / = no result given; + = active, no number; [ ] = remark or other dose. In the library only some 15% were active in any assay of this set; here they are far more common. Unless noted, the call rests on the fitted dose curve; in most records, active means well fitted curve in the direction sought with a large enough effect; inconclusive means small, poorly fitted or top-dose-only effect, or another doubt; inactive means no such curve, though single readings can be large; an effect the other way counts as inactive or inconclusive.

SMILES	Pf growth 48h	SARS PLpro yeast	HCV inhibitor	Sm TGR inh	Pf growth 96h	HCMV antiviral
CCc1cccc2c(=O)c(C(=O)NCCN3CCOCC3)c[nH]c12	-5%	-1%	10µM*	1%	11%	15
Cc1noc(Cn2c(=O)c3ccccc3n(CC(=O)Nc3ccccc3C(F)(F)F)c2=O)n1	/	/	/	-7%	/	-2
CCc1nnc(SCC(=O)Nc2ccc(F)cc2)o1	25%	-4%	3%	0%	?	-7
COc1ccc(N2c3ccccc3CN(Cc3ccccc3)CC2Cc2cc(OC)c(OC)c(OC)c2)cc1 (centres undefined)	/	/	/	/	/	7
COc1ccc2c(c1)c1nnc(SCC(=O)N3CCCCC3C)nc1n2C (centres undefined)	0%	-1%	-16%	26%	8.3µM*	24
Cc1cccc(NC(=O)Cn2nnc(C(=O)Nc3ccccc3Br)c2N)c1C	/	/	/	-3%	/	-23
O=C(NCc1ccccc1)c1ncn[nH]1	70%	2%	24%	-11%	0%	?
Cc1cccc(N2CCN(S(=O)(=O)c3cc(-c4cc(C)no4)ccc3C)CC2C)c1 (centres undefined)	?	6%	4µM*	3%	47%	?
COc1cc(C(=O)Nc2ccncc2)cc(OC)c1OC	27%	-7%	1%	-8%	?	20
Cc1ccc(S(=O)(=O)N2CCN(c3ccccc3)CC2)cc1C(=O)NC1CCCCC1	-18%	-2%	?	-6%	?	-35
CCOc1ccccc1N(CC(=O)Nc1ccccc1C(=O)N1CCCC1)S(C)(=O)=O	-28%	6%	6%	6%	10%	?
COc1ccc(Cc2c(-c3ccc(C)cc3)nc3cc(C)c(Br)c(C)n23)c(C)c1	/	/	/	/	/	50
CCN(c1ccccc1)S(=O)(=O)c1ccc(Cl)c(NC(=O)CNCc2ccccc2OC)c1	/	0%	11µM*	/	/	21
CCCCOc1cccc(C(=O)Nc2cc(NC(=O)c3ccco3)ccc2OC)c1	/	/	/	0%	/	-104*
CN(C)CC/C=C1\c2ccccc2COc2ccc(CC(=O)O)cc21	1%	/	/	/	6%	/
CC(C)NS(=O)(=O)c1ccc2c(c1)oc(=O)n2C	18%	-3%	?	89µM*	32%	-18
O=C1Nc2ccccc2N=C(c2ccccc2)C1Br (centres undefined)	18%	-2%	4%	40µM*	-21%	-24
Cc1ccc([C@@]2(OC(=O)c3ccccc3)C(=O)N(C(=O)OC(C)(C)C)c3ccccc32)cc1	/	/	/	/	/	10
COc1cccc2cc(-c3cc(=O)oc4ccc(OC(=O)N(C)C)cc34)oc12	-10%	4%	11µM*	-1%	-3%	-19
Cc1c(OCC(=O)NCC(O)c2ccccc2)ccc2c3c(c(=O)oc12)CCC3 (centres undefined)	-15%	5%	?	-5%	12µM*	-12
CN(C)CC(O)CN1C(=O)N(CN2C(=O)N(CC(O)CN(C)C)C(=O)C2(C)C)C(C)(C)C1=O (centres undefined)	3%	1%	4%	7%	16%	-62*
COc1ccc2oc(=O)cc(-c3cc4cccc(OC)c4o3)c2c1	25%	10%	-8%	0%	25%	33
COC(=O)[C@]12CCCCC=C1N(Cc1ccc(Cl)cc1Cl)C(=O)[C@H](CC(=O)NCCCCc1ccccc1)C2	/	/	/	/	/	20
CC(=O)Oc1ccc(Cl)cc1CN(C(C)=O)C1CCCCC1	/	/	?	/	/	-18
CCCCC[n+]1cccc2c3ccccc3ccc21	?	-3%	?	8%	-27%	-95*
SMILES	Pf growth 48h	SARS PLpro yeast	HCV inhibitor	Sm TGR inh	Pf growth 96h	HCMV antiviral
Oc1c(N=NC(=S)Nc2ccccc2F)c2ccccc2n1Cc1ccc(F)cc1	2.1µM*	0%	?	0%	?	24
c1ccc(CSc2nc3ccccc3[nH]2)cc1	183%	3%	-24%	0%	230%	57
Cc1ccc(NC(=O)C(=O)NCCCN2CC(C(=O)O)CC2=O)cc1 (centres undefined)	19%	0%	22%	-4%	-1%	11
C/C(=N/NS(=O)(=O)c1ccc(Br)cc1)c1c[nH]c2ccccc12	20%	-10%	-3%	40µM*	-29%	-13
COc1ccc(-c2csc3ncnc(Cl)c23)cc1	1.3µM*	1%	-1%	-1%	19%	-35
CCCCN1C(=O)C(O)(CC(=O)c2ccc(CC)cc2)c2cc(Br)ccc21 (centres undefined)	/	/	/	-7%	/	-79*
CC(=O)Nc1ccc(OCC(O)Cn2cnc3ccccc32)cc1 (centres undefined)	24%	8%	10%	7%	7.4µM*	-17
O=C(Nc1nnc(C2CC2)s1)C1COc2ccccc2O1 (centres undefined)	i	-7%	-4%	?	235%	40
COc1ccc(C(CNC(=O)c2ccc(-c3ccccc3Cl)o2)N2CCOCC2)cc1 (centres undefined)	15µM*	0%	?	-2%	?	-5
S=C(NN=C(c1ccccc1)c1ccccn1)N(Cc1ccccn1)Cc1ccccn1	/	/	1.3µM*	/	/	-97*
COc1nc(NCc2ccco2)nc(N2CCC(C)CC2)n1	?	17%	-23%	-14%	-14%	-27
O=C(Nc1ccc(N2CCOCC2)cc1N1CCOCC1)c1ncoc1-c1cccc(F)c1	12µM*	2%	?	5%	-26%	-10
O=C1c2cccc3c([N+](=O)[O-])ccc(c23)C(=O)N1CCc1ccccn1	10%	-1%	9%	?	24%	-12
COc1ccccc1CNC(=O)COC(=O)c1ccc([N+](=O)[O-])o1	-9%	4%	?	?	-11%	-29
Cc1ccc(OCC(=O)Nc2ccc3nc(SCC(=O)Nc4ccc(C)cc4C)sc3c2)cc1	/	/	/	0%	/	17
CCOC(=O)C1(C)CCN1C(=O)c1cccc(C(F)(F)F)c1 (centres undefined)	/	/	/	/	/	8
O=C(CSc1ccc(-c2ccco2)nn1)NCc1ccc(Cl)cc1	5%	-8%	8%	16µM*	?	8
COc1cc2c3nnc(-c4ccc(F)cc4)c-3cn(Cc3ccccc3)c2cc1OC	?	10%	?	1%	0.41µM*	32
